An excerpt weighted towards active compounds, which were near 1.8% of everything screened.
EWS-Fli inh – inhibitors of EWS/Fli oncoprotein transcriptional activity | A673 NR0B1-luciferase reporter, viability-normalised | inhibition, % at 12.6 µM | 0.67% of 350,000 active;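 active means mean inhibition of at least 50% after viability correction, with every replicate also passing that limit; inconclusive means mean reaches 50% but only one of two replicates passes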;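 further: firefly luciferase signal divided by Alamar Blue viability fluorescence both relative to DMSO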
PAX8 reporter – inhibitors of PAX8 transcriptional activity in RMG-I cells. RMG-I TPO-luciferase reporter, SteadyGlo, 24 h. inhibition, % at 12.6 µM. 1.2% of 360,000 active;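 active means mean replicate inhibition at least 60% with every replicate also reaching 60%; inconclusive means only one of the two criteria is met; inactive means mean below 60% and not all replicates reaching 60%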;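 further: luciferase light reporting Pax8 driven TPO promoter activity; plate controls were median of neutral control wells for no effect and mitoxantrone controls for full effect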
LGR2 inh – blocks bursicon-induced cAMP signaling via Drosophila LGR2 | AID 720647 | 0.35% of 380,000 active | HEK293 LGR2, CRE-luciferase, bursicon-stimulated, 4 h | inhibition, % at 9.99 µM;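 active means drop in luminescence signal, shown as inhibition above about 50% in the replicate tests, limit read from the data, passing the limit was not always enough; inconclusive means probably only some replicates passing the limit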;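 further: agonist challenge used bursicon conditioned medium at about half maximal strength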
F508del corr – CFTR F508del correction in bronchial cells; 0.36% of 350,000 active; activity (quench increase), % at 7.58 µM; AID 720511; CFBE cells, YFP halide quenching; stimulated with forskolin plus potentiator P3; % fluorescence drop versus neutral controls;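 active means mean added fluorescence quench of at least 8% versus neutral control, with both replicates also reaching 8%; inconclusive means only one of the mean or replicate conditions met; inactive means mean below 8% and not both replicates reaching 8%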;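 further: cells transiently co-express mutant CFTR-F508del with the halide-sensitive YFP; corrector assay measuring rescue of mutant channel to the surface after 24 h compound exposure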
Active calls of the source: *; ? = inconclusive; . = no result given; ! = not active in a repeat.

SMILES | EWS-Fli inh | PAX8 reporter | LGR2 inh | F508del corr
C[C@@H]1CCCCO[C@@H](CN(C)Cc2ccc3c(c2)OCO3)[C@H](C)CN([C@H](C)CO)C(=O)c2cc(NC(=O)Nc3cccc4ccccc34)ccc2O1 | 70.7* | 37.1 | 2.9 | 0.0
CN1CCC(N(C)C(=O)/C(C#N)=C\c2ccc(OC(F)F)cc2)CC1 | 5.5 | -12.4 | 15.7 | -0.4
CCCCC(=NCCc1c(C)[nH]c2ccc(OC)cc12)C1=C(O)CC(c2ccccc2)CC1=O (configuration not stated) | 55.1* | 54.4 | 26.9 | 10.9*
COc1cc(/C=N/NC2=NS(=O)(=O)c3ccccc32)ccc1OC(C)=O | 9.0 | -22.3 | -14.7 | -0.5
COc1ccccc1NC(=O)N[C@H]1CC[C@@H](CCNS(=O)(=O)c2ccc(C)cc2)O[C@@H]1CO | 1.2 | 10.3 | -8.6 | 2.0
CC(C)n1ncc2c(C(=O)Nc3cccc(C#N)c3)cc(C3CC3)nc21 | 9.2 | 28.1 | 94.8* | -0.5
COC(=O)[C@@H]1[C@@H](CO)[C@@H]2Cn3c(ccc(-c4cccc(F)c4)c3=O)[C@@H]2N1CC1CCCC1 | 5.7 | 64.0* | 5.8 | -6.0
N/C(=N\OC(=O)c1ccccc1)c1ccccn1 | 19.6 | 16.5 | 95.4* | .
O=C(NCCCN1CCOCC1)C(=O)N/N=C/c1c2ccccc2cc2ccccc12 | . | 71.9* | -5.7 | .
CCOc1ccccc1CNC(=O)C1CCCN(c2nnc(C)c3c(C)n(-c4ccccc4)nc23)C1 (configuration not stated) | 63.1* | 80.7* | -12.8 | -6.7
COc1ccc(-c2ccccc2C2Cc3nnccc3CN2)cc1 (configuration not stated) | -4.3 | 72.0* | 4.7 | -3.8
CC(C)(C)c1ccc(-n2nc(C(N)=O)c(O)cc2=O)cc1 | 6.0 | 38.4 | -9.7 | -3.7
COc1cc(/C=C2\SC(=Nc3ccc(Cl)c(C(=O)O)c3)NC2=O)c(Br)c(Br)c1O | 6.2 | 15.6 | -4.2 | 29.0*
CN(C)S(=O)(=O)c1ccc(C(=O)NCCOc2ccccc2)cc1 | . | -135.6 | . | .
C[C@@H]1CN([C@@H](C)CO)C(=O)Cc2cc(NC(=O)Nc3ccc(C(F)(F)F)cc3)ccc2O[C@@H]1CN(C)S(=O)(=O)c1ccc(Cl)cc1 | 18.2 | 95.8* | -28.0 | 5.9
C[C@@H]1CN([C@@H](C)CO)C(=O)c2cc(-c3ccncc3)cnc2O[C@H]1CN(C)C(=O)C1CCOCC1 | -6.0 | . | 10.7 | -0.1
COc1ccc(S(=O)(=O)Nc2ccc3c(c2)CC(=O)N([C@H](C)CO)C[C@@H](C)[C@H](CN(C)Cc2ccc(Oc4ccccc4)cc2)O3)cc1 | 15.6 | -4.8 | -10.4 | 6.4
CO[C@@H]1CC[C@H]2CCN(C)C(=O)[C@@H](C)N(C)C(=O)c3cccc(C#N)c3OC[C@H]1O2 | -0.7 | -7.4 | 1.9 | .
O=C(C[C@H]1C[C@H]2c3cc(NS(=O)(=O)c4ccc(F)cc4)ccc3O[C@H]2[C@H](CO)O1)NCc1ccc(-c2ccccc2)cc1 | 30.8 | 83.8* | 29.5 | -2.5
C[C@@H]1CCCCO[C@H](CN(C)Cc2ccc(Cl)c(Cl)c2)[C@@H](C)CN([C@H](C)CO)C(=O)c2cc(NS(=O)(=O)c3ccc(Cl)cc3)ccc2O1 | 0.5 | 28.3 | -9.0 | 4.2
COc1ccc(C(=O)C2CCN(CC(=O)Nc3ccc(OC)cc3OC)CC2)cc1 | 9.0 | 3.6 | -6.4 | 1.7
C[C@H]1CN([C@@H](C)CO)C(=O)Cc2cc(NS(=O)(=O)c3ccc(F)cc3)ccc2O[C@H]1CN(C)Cc1ccc(Cl)c(Cl)c1 | -5.6 | -10.1 | -16.0 | 3.9
CC12CCC(=O)N1C(C(=O)OCC(=O)Nc1cccc(S(=O)(=O)N3CCCCCC3)c1)CS2 (configuration not stated) | 9.1 | 84.2* | -3.7 | -0.9
Cc1ccc(S(=O)(=O)Nc2ccc3c(c2)C(=O)N([C@H](C)CO)C[C@@H](C)[C@@H](CN(C)Cc2ccc4c(c2)OCO4)OCCCC[C@@H](C)O3)cc1 | 25.8 | 97.0* | 16.4 | 2.0
COc1ccc(/C=c2/sc3n(c2=O)C(c2ccccc2OC)C2=C(N=3)c3ccccc3CC2)cc1O (configuration not stated) | . | 93.1* | . | .
SMILES | EWS-Fli inh | PAX8 reporter | LGR2 inh | F508del corr
COCCCNc1c2c3c(cccc3[nH]c1=O)C(=O)c1ccccc1-2 | ? | 1.3 | 13.1 | 46.0*
COC(=O)CSC1=C(C#N)C(c2ccc(F)cc2)CC(=O)N1 (configuration not stated) | 5.4 | 4.1 | -2.6 | 2.4
C[C@@H]1CCCCO[C@@H](CN(C)C(=O)Nc2ccc(C(F)(F)F)cc2)[C@@H](C)CN([C@H](C)CO)C(=O)c2cc(NS(=O)(=O)c3ccc(Cl)cc3)ccc2O1 | -3.0 | 82.1*! | 10.7 | 1.5
COc1cc(CNc2ncnc3c2ncn3[C@H]2CN(Cc3ccc(C(=O)O)cc3)C[C@@H](CO)O2)cc(OC)c1OC | -10.0 | 13.1 | 8.7 | 4.0
C[C@H](CO)N1C[C@H](C)[C@H](CN(C)C)Oc2ncc(C#Cc3ccccc3F)cc2C1=O | -2.5 | . | -0.7 | -0.2
Cc1ccccc1N=CC=C1OC(C)(C)C(C)(C)O1 | -0.7 | 79.1* | 15.0 | -0.4
COc1ccc(C(=O)Nc2ccccc2C(=O)Nc2ccccc2)cc1 | -53.4 | -54.6 | -49.7 | 8.8*
CC(=O)NC1C(=O)N=C(SCC(=O)Nc2ccc(C(F)(F)F)cc2Cl)NC1=O (configuration not stated) | 9.8 | 8.5 | 6.3 | 1.0
O=C(NS(=O)(=O)c1ccccc1[N+](=O)[O-])c1ccccc1 | . | -11.0 | 1.7 | 2.2
Cc1cc(/C=N/Nc2ncnc(N)c2[N+](=O)[O-])c(C)n1-c1ccccc1 | 83.0* | 62.0* | 79.3* | 2.3
COc1ccc(CN(C)C[C@H]2OCCCC[C@@H](C)Oc3ccc(NS(=O)(=O)c4ccc(C)cc4)cc3C(=O)N([C@H](C)CO)C[C@H]2C)cc1 | 59.3* | -3.5 | 4.1 | -2.0
COc1ccc2[nH]c(O)c(N=NC(=O)c3ccc(NS(=O)(=O)c4cccs4)cc3)c2c1 | -17.2 | -4.2 | -30.7 | 2.4
O=Nc1c2cc(-c3ccccc3)[nH]nc-2c2ccccc12 | 62.9* | -85.7 | ? | .
C[C@H]1CCCCO[C@H](CN(C)S(=O)(=O)c2ccc(Cl)cc2)[C@@H](C)CN([C@@H](C)CO)C(=O)c2cc(NS(=O)(=O)c3ccc(F)cc3)ccc2O1 | 13.6 | 86.3* | 16.3 | 3.9
Cc1ccsc1S(=O)(=O)N1CCCC(CCC(=O)NCc2ccccc2F)C1 (configuration not stated) | -3.8 | 0.0 | 5.1 | -2.3
COC(=O)C[C@H]1C=C[C@H](NC(=O)Nc2ccc(C(F)(F)F)cc2)[C@H](CO)O1 | -44.1 | -6.5 | 25.4 | 1.6
CN(C)c1ccc(/C=C/c2nc3ccccc3c(=O)[nH]2)cc1 | 78.8* | -50.4 | 90.7* | 2.2
CCOc1ccc(-c2cnc3ccccc3n2)cc1 | 77.3* | 31.6 | 90.5* | -3.3
COCC(=O)N1C[C@H](C)[C@H](OC)CN(C)C(=O)c2ccc(NC(=O)Nc3cccc(F)c3)cc2OC[C@@H]1C | 56.4* | . | 4.8 | -1.1
C[C@H]1CCCCO[C@H](CN(C)C(=O)NC2CCCCC2)[C@@H](C)CN([C@@H](C)CO)C(=O)c2cc(NC(=O)Nc3ccc(C(F)(F)F)cc3)ccc2O1 | 3.2 | 87.1* | -5.5 | 3.1
O=C(Nc1ccc2c(c1)[C@@H]1C[C@H](CC(=O)N3CCc4ccccc4C3)O[C@H](CO)[C@@H]1O2)Nc1ccccc1F | -1.5 | 25.3 | 20.3 | -1.1
C[C@@H]1CCCCO[C@@H](CN(C)S(=O)(=O)c2ccc(F)cc2)[C@@H](C)CN([C@H](C)CO)C(=O)c2cc(NS(=O)(=O)c3ccc(Cl)cc3)ccc2O1 | -0.2 | 33.2 | 13.0 | 1.8
CC1CCN(CCc2nc3cc(NC(=O)COc4ccc(Cl)cc4)ccc3n2C)CC1 | . | 75.5* | 1.8 | -1.9
OC[C@@H]1[C@@H](c2ccc(Br)cc2)[C@@H]2CN(Cc3cncnc3)CCCCN12 | -2.8 | 10.5 | -13.9 | 1.7
